Test results from PubChem BioAssay (NCI).
“And” between values parts separate entries of the source, which are not always exact repeats. Identical values can stand only once. About 79,000 compounds went through this panel and 15% of them were active in at least one assay; those are over-represented in the sample as a whole. Cut-off read from the data, not from the text of the source: active = growth inhibition above about 70%; inactive = the rest.

What was measured:
[1] = NCI Yeast Anticancer Drug Screen. Data for the rad50 strain (AID 155);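 note: 0% = growth of vehicle-only cultures of the same strain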; settings: S. cerevisiae rad50 strain growth inhibition, hits give high values; at 50.0 µM unless noted
Summary of the method: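 Yeast carrying a defined DNA repair defect were exposed to test compounds, and growth was compared with vehicle-treated controls to give percent inhibition.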

[2] = NCI Yeast Anticancer Drug Screen. Data for the mec2-1 strain (AID 157); settings: S. cerevisiae mec2-1 strain, hits give high values; at 50.0 µM unless noted
Summary of the method: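 Test agents were screened against the mec2-1 yeast strain, with defined DNA repair or cell cycle alteration. Growth was scored as inhibition against vehicle-only controls.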

[3] = NCI Yeast Anticancer Drug Screen. Data for the sgs1 mgt1 strain (AID 161);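 note: 0% = growth of cultures given vehicle only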; settings: S. cerevisiae sgs1 mgt1 strain, hits give high values; at 50.0 µM unless noted
Summary of the method: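 Mutant yeast exposed to compound; growth scored against vehicle-only wells.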

[4] = NCI Yeast Anticancer Drug Screen. Data for the cln2 rad14 strain (AID 165);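 note: 0% = growth equal to vehicle treated cultures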; settings: S. cerevisiae cln2 rad14 strain, hits give high values; at 50.0 µM unless noted
Summary of the method: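 Growth of compound-exposed yeast (cln2 rad14 genotype) measured and expressed as inhibition relative to vehicle.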

[5] = NCI Yeast Anticancer Drug Screen. Data for the bub3 strain (AID 167); settings: S. cerevisiae bub3 mutant strain, hits give high values; at 50.0 µM unless noted
Summary of the method: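 Compounds were applied to a genetically altered yeast strain carrying a cell-cycle control defect. Growth inhibition was scored against vehicle-treated controls.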

[6] = NCI Yeast Anticancer Drug Screen. Data for the mlh1 rad18 strain (AID 175); settings: S. cerevisiae mlh1 rad18 strain growth inhibition, hits give high values; at 50.0 µM unless noted
Summary of the method: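 In this whole-cell yeast screen, a strain with altered DNA damage repair is challenged with compound, and its growth is measured against matched vehicle-treated controls.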

Measured: growth inhibition

CC(=O)OC(C#N)c1ccco1 (stereo not given)
inactive: [1] -11.4% | [2] -49.1% | [3] -25.2% | [4] 5.8% | [5] -38.2% | [6] -7.85%

COC(=O)c1ccc(-n2cc(C(=O)OC)c([N+]#N)c2[O-])cc1
inactive: [1] 9.4% | [2] 11.6% | [3] -13.6% | [4] -13.6% | [5] 18.9% | [6] 16.6%

O=CNc1nc[nH]c1-c1noc(=O)[nH]1
inactive: [1] -2.75% | [2] -9.5% | [3] -3.5% | [4] -23.9% | [5] -10.8% | [6] -6.8%

Cc1ccc(NC(=O)Oc2ccc(-c3ccccc3)cc2Br)c(Br)c1
inactive: [1] 52.1% | [2] 58% | [3] 54.6% | [4] 40% | [5] 51.9% | [6] 53.7%

CC(=O)OC[C@@]12C[C@H]3C(=O)C(C)(C)C[C@H]3[C@]1(C)[C@@H](OC(C)=O)[C@]1(O)[C@H]([C@@H](OC(=O)c3ccccc3)[C@@H](C)[C@H]1OC(C)=O)[C@H]2OC(C)=O
inactive: [1] -13.6% | [2] -26.9% | [3] 3.25% | [4] -3.25% | [5] 10.8% | [6] -3.15%

O=C1CCCC(=O)N1n1c(Cc2ccc(Cl)cc2)n[nH]c1=O
inactive: [1] -31.6% | [2] -11.8% | [3] 1.3% | [4] 7.5% | [5] -19.6% | [6] -1.5%

Nc1ccc(S(=O)[O-])cc1.Nc1ccc(S(=O)[O-])cc1.[Zn+2]
inactive: [1] -19.2% | [2] -19.9% | [3] -6.15% | [4] -26.5% | [5] 1% | [6] -15.6%

Cc1cc(=O)oc2nn(CCO)c(C)c12
inactive: [1] -35.3% | [2] -17.6% | [3] -10.1% | [4] -41.9% | [5] -10.6% | [6] -13.7%

S=c1c2[nH]cnc2ncn1CCSC1=NC=NC2=NC=NC21 (stereo not given)
inactive: [1] 27.8% | [2] -23.6% | [3] -26.9% | [4] -22.8% | [5] -55% | [6] -8.6%

Cc1nc2ccc(Br)cc2c(=O)n1-c1ccc(-c2n[nH]c(=S)n2-c2ccccc2)cc1
inactive: [1] 14% | [2] 13.2% | [3] 13.4% | [4] -27.9% | [5] 6.8% | [6] 42.4%

CCOC(=O)Cc1nc2nn(Cc3ccccc3)cc2c(=O)[nH]1
inactive: [1] -48.8% | [2] -63.9% | [3] -7% | [4] 0.65% | [5] -10.9% | [6] -19.8%

[N-]=[N+]=CC(=O)CCC(=O)N(c1ccccc1)c1ccccc1
inactive: [1] -30% | [2] -20.8% | [3] -52.5% | [4] -28.5% | [5] 2.2% | [6] -30.6%

C[n+]1ccc2ccccc2c1
inactive: [1] 6.9% and -7.2% | [2] 0.55% and 5.3% | [3] 21.2% and 1.15% | [4] -36.8% and -2.25% | [5] 3.05% and -6.5% | [6] 9.6% and 10.4%

Cn1c2c(c3ccccc31)CCN(CCCCN1CCN(c3ccccc3)CC1)C2=O
inactive: [1] 3.8% | [2] -17.5% | [3] -36% | [4] 3.55% | [5] -11.2% | [6] -7.35%

O=C(N1CCN(C(=O)S(=O)(=O)c2ccccc2)CC1)S(=O)(=O)c1ccccc1
inactive: [1] 29.9% | [2] -16.9% | [3] 19.8% | [4] 20.1% | [5] 1.85% | [6] -3.55%

COc1ccc(/C=N/NC(=O)c2sc(=S)n(-c3ccccc3)c2N)cc1
inactive: [1] 2.9% | [2] -0.45% | [3] -40.1% | [4] -16.9% | [5] -17.1% | [6] -7.5%

O=[N+]([O-])c1cccc(/C=N/Nc2ccc(S(=O)(=O)O)cc2)c1
inactive: [1] 18.6% | [2] 19.3% | [3] -1.9% | [4] 2.5% | [5] 12.7% | [6] 39.2%

CCN(CC)c1ccc(/C=C(\C)c2nc3ccc(C)cc3[nH]2)cc1
inactive: [1] -5.25% | [2] -10.7% | [3] 8.1% | [4] 1.8% | [5] -9.3% | [6] 3.45%

Cc1cc(=O)n2nc(CCl)sc2n1
inactive: [1] 9.65% | [2] 10.2% | [3] 6.15% | [4] -8% | [5] 11.3% | [6] 10.1%

Cc1c(Cl)cccc1NC(=O)CCl
inactive: [1] 7.95% | [2] 32.1% | [3] 28.2% | [4] 5.75% | [5] -3.85% | [6] 16.2%
